# Beta cell apopt = inhibitors of cytokine-induced beta cell apoptosis, primary screen, luminescence. INS-1E cytokine-induced death, ATP luminescence, 48 h; percent of positive-control rescue, neutral wells zero. protection from apoptosis, % (concentration not given with the values). actives 0.8% (n = 300,000);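 active = Every replicate reaches about 75%, or at least half do and their mean reaches it too, limit read from the data; inconclusive = At least half of replicates reach the limit but their mean does not; inactive = Under half of replicates reach the limit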;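 also: 0% = cytokine-treated negative control wells and 100% = positive control rescue; higher means more ATP so stronger rescue from cytokine killing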
# Calb FLC = C. albicans growth inhibition with fluconazole, primary screen, CaCi-2 strain, Alamar Blue fluorescence. C. albicans CaCi-2 (fluconazole-resistant clinical isolate) + fluconazole, 48 h. AID 1979, 2009. actives 0.57% (n = 300,000). growth inhibition, % (test concentration not listed);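 active = growth inhibition above about 58% in most replicates, limit read from the data, passing the limit was not always enough; inconclusive = exactly half the replicates above a set limit; inactive = most replicates below a set limit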;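 also: all wells also contain fluconazole at 8 µg/ml as a sub-toxic cotreatment; 0% = median of DMSO wells and 100% = median of geldanamycin control wells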
# MPTP block = mitochondrial permeability transition pore inhibitors, primary screen, biochemical, isolated mouse mitochondria, absorbance | Ca2+ swelling absorbance, 30 min | inhibition, % at 10 µM | actives 1.4% (n = 360,000) | AID 602449, 2012;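 active = inhibition of 50% or more, scaled per plate between neutral and stimulator controls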;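 also: 0% = DMSO wells given calcium and 100% = 1 mM EGTA wells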
# SKKanGAS inh = S. pyogenes SKKanGAS growth inhibitors in kanamycin, primary screen, streptokinase expression inhibitor project, SKKanGAS strain, BacTiter-Glo luminescence. 6 h. actives 1.3% (n = 300,000). inhibition, % at 7.5 µM;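 active = mean replicate score, as percent of positive control median, at least 50; inconclusive = mean below 50 but one replicate at or above 50; inactive = mean and every replicate below 50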;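 also: strain carries kanamycin resistance gene driven by streptokinase promoter and grows in 40 µg/ml kanamycin; loss of luminescence reflects streptokinase promoter inhibition or plain growth inhibition; 0% = median of DMSO wells and 100% = positive control at its reference dose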
# Mdm2-MdmX inh = inhibitors of human Mdm2-MdmX association, primary screen, cell-based, luminescence, split luciferase, SaOS-2, uHTS; inhibition, % at 8 µM; actives 3% (n = 330,000); SaOS-2 split-luciferase Mdm2/MdmX complementation; Protein Mdm4 (Homo sapiens) + E3 ubiquitin-protein ligase Mdm2 (Homo sapiens), …;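 active = inhibition of at least 50% at 8 µM in the primary screen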
# Target sequence (O15151 whole entry, looked up): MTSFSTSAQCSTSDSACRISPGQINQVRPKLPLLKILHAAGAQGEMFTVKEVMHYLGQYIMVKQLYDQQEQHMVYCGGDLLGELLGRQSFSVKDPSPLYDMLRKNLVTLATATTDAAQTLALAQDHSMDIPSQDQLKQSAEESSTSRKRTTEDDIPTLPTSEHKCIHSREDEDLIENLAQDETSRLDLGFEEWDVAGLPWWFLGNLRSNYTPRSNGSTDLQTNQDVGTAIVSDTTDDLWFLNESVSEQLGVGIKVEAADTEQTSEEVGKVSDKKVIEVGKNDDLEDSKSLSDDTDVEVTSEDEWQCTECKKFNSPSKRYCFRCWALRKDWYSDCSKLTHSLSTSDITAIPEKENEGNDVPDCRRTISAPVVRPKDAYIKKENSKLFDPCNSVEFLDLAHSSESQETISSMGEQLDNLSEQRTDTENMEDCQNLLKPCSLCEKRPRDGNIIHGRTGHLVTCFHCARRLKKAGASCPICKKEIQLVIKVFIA
# Target sequence (Q00987 whole entry, looked up): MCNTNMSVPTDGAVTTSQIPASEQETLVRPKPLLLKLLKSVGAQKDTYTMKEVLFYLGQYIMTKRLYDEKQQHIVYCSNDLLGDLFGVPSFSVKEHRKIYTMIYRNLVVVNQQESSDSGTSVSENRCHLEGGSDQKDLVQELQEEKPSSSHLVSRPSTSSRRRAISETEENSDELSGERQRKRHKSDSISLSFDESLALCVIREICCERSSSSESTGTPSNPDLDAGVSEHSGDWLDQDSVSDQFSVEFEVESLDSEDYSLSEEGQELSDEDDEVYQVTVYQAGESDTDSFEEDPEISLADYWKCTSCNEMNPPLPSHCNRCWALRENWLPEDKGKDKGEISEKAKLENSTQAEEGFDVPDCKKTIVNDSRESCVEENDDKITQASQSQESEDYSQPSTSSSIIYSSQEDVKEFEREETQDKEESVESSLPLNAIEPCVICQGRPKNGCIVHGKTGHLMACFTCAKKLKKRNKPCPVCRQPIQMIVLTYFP
# CSC inhib = cancer stem cell viability inhibitors, primary screen, luminescence. cancer stem cell-like cells viability. inhibition, % at 7.5 µM. actives 1.1% (n = 300,000); in the data active = inhibition above about 75%; inconclusive = no clear call, values can overlap the other calls; tested in HMLE shEcad cells
# Mdm2 MdmX conf = Mdm2-MdmX complex disruptors, retested hits, confirmation, luminescence, single concentration. shares compounds with Mdm2-MdmX inh. Mdm2-MdmX binding, luminescent assay. inhibition, % at 8 µM. actives 55% (n = 10,000). AID 489028, 2010; in the data active = inhibition above about 40%
# Full FLuc ctr = full-length luciferase signal inhibition, confirmation, counter-screen for Mdm2/MdmX interaction inhibitor project, cell-based, single concentration, SaOS-2 | shares compounds with Mdm2-MdmX inh | SaOS-2 full-length luciferase counterscreen, luminescence | inhibition, % at 8 µM | actives 77% (n = 6,200) | AID 504607, 2011;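 active = mean inhibition at 8 µM reaching about 37%, which flags the compound as non-specific, limit read from the data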;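 also: p53-null SaOS-2 cells with luciferase driven by a doxycycline-inducible promoter; compound on cells about two nights before reading with doxycycline added after day one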
# * hit, by the source's call; u = inconclusive; x = no result shown. The list is not random: actives were taken first. Their share in the collection is about 5.4%.
SMILES,Beta cell apopt,Calb FLC,MPTP block,SKKanGAS inh,Mdm2-MdmX inh,CSC inhib,Mdm2 MdmX conf,Full FLuc ctr
COc1ccc(N(CC(=O)Nc2cc(Cl)ccc2OC)S(=O)(=O)c2c(C)[nH]c(=O)[nH]c2=O)cc1,-5,u,-1,10,3,4,x,x
O=c1oc2ccccc2cc1-c1csc(Nc2nc3c(F)cccc3s2)n1,x,25,39,11,70*,48,70*,107*
O=C1N[C@@H](Cc2ccccc2)COC(=O)[C@@H](Cc2ccc(F)cc2)CC/C=C/C[C@H]1CC(=O)N(CCO)Cc1ccccc1,-2,x,2,x,52*,-4,16,x
OCCCn1c(C2CCCN2c2nc(-c3ccc(F)cc3)cs2)nc2cc(Cl)c(N3CCCCC3)cc21 (configuration not stated),-8,-1,1,17,63*,1,-6,x
Cc1c(Cl)sn(-c2ccc(Cl)cc2)c1=O,x,x,2,x,96*,x,99*,52*
Cc1cccc(N2CCN(C(=O)COc3cc(=O)n(C)c4ccccc34)CC2)c1C,-7,-1,8,-2,14,-13,x,x
CCN1C(=O)C(CC(=O)Nc2ccc(Br)cc2)N(CCCc2ccccc2)C1=S (configuration not stated),27,21,14,92*,84*,-15,7,x
c1ccc(-c2nnc(CN3CCCc4ccccc43)o2)cc1,0,-3,0,-8,-16,-3,x,x
Cc1ccn2c(Nc3ccccc3C)c(-c3ccncc3)nc2c1,-46,29,-1,-5,59*,-2,34,x
CCOC(=O)C1CCCN(C2CCN(Cc3nc(Cc4ccccc4)no3)CC2)C1 (configuration not stated),-5,u,0,0,-12,-5,x,x
CC1CCN(C(=O)COC(=O)c2ccc(F)c(S(=O)(=O)N3CCOCC3)c2)CC1,-4,3,-1,-3,-10,-3,x,x
Cc1ccc2nc(-c3ccncc3)c(Nc3ccccc3)n2c1,-9,u,1,-6,44,-26,x,x
COc1ccc2c(c1)CCC/C2=N/OC(=O)c1ccccc1OC,-11,6,-4,-4,21,7,x,x
O=C1CCCN2N=C(SCC(=O)Nc3cccc(Cl)c3)SC2=N1,-3,-1,17,4,9,x,x,x
COc1cccc(/C=N/NC(=O)CNC(=O)COc2cccc(C)c2)c1O,35,-25,2,10,54*,60,47*,45*
COc1cc(C2C(C#N)=C(N)Oc3cc4c(cc32)OCO4)cc(OC)c1OC (configuration not stated),64,3,-1,1,81*,38,68*,126*
O=C(NC1CCCCC1)c1ccc(S(=O)(=O)c2ccccc2Cl)c([N+](=O)[O-])c1,-4,-1,x,-4,77*,10,66*,17
O=c1c2cc3ccccc3n2cnn1Cc1ccccc1F,-5,29,1,4,54*,-11,41*,84*
CCOc1cc(/C=C(/C#N)C(=O)Nc2ccc(O)cc2)cc(Br)c1O,27,5,0,19,70*,47,63*,86*
CCc1ccc2[nH]c3nc(N/N=C/c4ccc(O)cc4O)nnc3c2c1,108*,u,9,2,58*,67,94*,29
CCn1cc(C(=O)NCCCN2CC(C)CC(C)C2)c(=O)c2cc(S(=O)(=O)N(C)C3CCCCC3)ccc21 (configuration not stated),12,7,-2,1,52*,-6,37,60*
CCOc1ccc(CNC(=O)Cn2c(=O)c3cccn3c3ccccc32)cc1,3,-14,0,2,55*,0,2,x
C=CCN(c1ccccc1)S(=O)(=O)c1cc2c(cc1C)N(C)CCO2,-7,2,0,-2,-3,14,x,x
COc1ccc(NC(=O)CC2Nc3cc(C)c(C)cc3NC2=O)c([N+](=O)[O-])c1 (configuration not stated),19,-7,10,12,88*,53,7,x
CCOC(=O)C(C(=O)OCC)c1cc(Br)c2noc3c2c1C(=O)c1ccccc1-3,33,16,7,91*,100*,117*,95*,1
SMILES,Beta cell apopt,Calb FLC,MPTP block,SKKanGAS inh,Mdm2-MdmX inh,CSC inhib,Mdm2 MdmX conf,Full FLuc ctr
O=C(CSc1nnnn1-c1cccnc1)Nc1ccc(OCc2ccccc2)cc1,3,0,1,-13,20,4,x,x
CC(C)CC1Nc2ncnc(N3CCOCC3)c2N(Cc2ccc(Cl)cc2)C1=O (configuration not stated),-5,x,0,x,-3,x,x,x
CC(Nc1nc(-c2ccc(F)cc2)cs1)c1nc2cc(Cl)c(N3CCCCC3)cc2n1CCCO (configuration not stated),16,-22,2,21,75*,27,18,x
CCCN1C(=O)/C(=C\c2ccncc2)SC1=Nc1ccccc1,-9,-30,1,0,6,x,x,x
CCC(=O)NCc1csc(-c2cccs2)n1,-8,18,0,1,-24,-9,x,x
CC(=O)c1ccc(N2C(=O)[C@@H]3C(C(=O)CCN4C(=O)c5ccccc5C4=O)=NN[C@@H]3C2=O)cc1,-8,-5,0,-15,-14,5,x,x
CCS(=O)(=O)N1CCC2(CC1)OCCN2S(=O)(=O)c1ccccc1,x,x,0,x,x,x,x,x
CC(C)(C)c1nn(-c2ccccc2)c2nc(Cl)c(C=O)cc12,4,0,0,-6,1,-4,x,x
Cc1[nH]c2ccccc2c1CCNC(=O)c1ccc2c(c1[N+](=O)[O-])C(=O)c1ccccc1C2=O,10,33,-1,32,69*,24,20,x
CCOc1ccc(-c2cc(C(=O)NCCCn3ccnc3)c3ccccc3n2)cc1,8,4,-2,16,8,0,x,x
Clc1ncnc2scc(C3COc4ccccc4O3)c12 (configuration not stated),-2,-8,5,23,52*,-5,16,x
C[C@@H]1CCCCO[C@H](CN(C)Cc2ccc(C(F)(F)F)cc2)[C@H](C)CN([C@@H](C)CO)C(=O)c2cc(NC(=O)Cc3ccccc3)ccc2O1,x,x,-3,x,x,x,x,x
CCN(CC)S(=O)(=O)c1cccc(C(=O)N/N=C/c2ccc(O)c(O)c2O)c1,-2,x,1,x,x,16,x,x
Cn1c(=O)c2c(nc(NCCNC(=O)c3ccco3)n2Cc2ccc(Cl)cc2Cl)n(C)c1=O,5,-3,0,-2,-4,-6,x,x
CCn1c(CC(=O)Nc2ccc(C)c(Cl)c2)nnc1SCc1ccc(Cl)c(Cl)c1,-2,5,4,-4,-7,-8,x,x
CCCCC(CCCC)=N/N=C/c1c(O)n(CC)c2cc(C3=NNC(=O)CC3)ccc12,19,-1,1,8,58*,-17,9,x

# Bioassay records from PubChem.
